Experimental data as given in PubChem BioAssay (NCATS).
Several values for one entry are separate records, joined by “and”; a condition that tells them apart may be missing. Equal entries are not always repeated. Records with an inconclusive call do not appear. Where a structure was tested more than once in an assay, its records may differ in their call. Activity calls are given as the source filed them. The call rests on the fitted dose curve; in most records, active means well fitted curve in the direction sought with a large enough effect; inconclusive means small, poorly fitted or top-dose-only effect, or another doubt; inactive means no such curve, though single readings can be large; an effect the other way counts as inactive or inconclusive.

Assays:
[1] = Viability qHTS for spleen associated tyrosine kinase inhibitor (SYKi) drug resistant MV4-11 cells (AID 1963824); details: SYKi-resistant MV4-11 viability, CellTiter-Glo, 72 h; series mostly up to 45 µM; further: nearly all actives have a fitted effect of over 35% in size
Procedure, shortened: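 SYK-inhibitor-resistant MV4-11 AML cells were seeded at 500 per well onto compound and cultured 72 hours (37 °C, 5% CO2). CellTiter-Glo was then added, and after 10 min at room temperature, luminescence gave viability.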

[2] = Quantitative highthroughput screen to assess conditional lethalithy of NOMO1 cells grown in RPMI1640 with untreated serum (RPMI+s) (AID 1963876); details: NOMO1 AML cells in RPMI+serum, CellTiter-Glo viability, 48 h; series mostly up to 45.8 µM; further: nearly all actives have a fitted effect of over 35% in size;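 on Viability: 100% = DMSO wells and 0% = empty wells without cells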
Procedure, shortened: (§1)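 Each medium arm—HPLM with 10% dialyzed FBS, or RPMI1640 with 5 mM glucose and 10% untreated or dialyzed FBS—was screened against an 11-point, 3-fold compound titration for 48 h at 37 °C, with CellTiter-Glo luminescence as endpoint.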

[3] = Quantitative highthroughput screen to assess conditional lethalithy of NOMO1 cells grown in Human Plasma-Like Medium with dialyzed fetal bovine serum (HPLM+ds) (AID 1963878); details: NOMO1 AML cells in HPLM+ds, CellTiter-Glo viability, 48 h; series mostly up to 45.8 µM; further: nearly all actives have a fitted effect of over 35% in size;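 on Viability: 100% = DMSO wells and 0% = empty wells on each plate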
Procedure, shortened: as §1

[4] = Quantitative highthroughput screen to assess conditional lethalithy of SEM cells grown in RPMI1640 with unreated serum (RPMI+s) (AID 1963883); details: SEM B-ALL cells, CellTiter-Glo viability, 48 h; series mostly up to 45.8 µM; further: nearly all actives have a fitted effect of over 35% in size;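 on Viability: 100% = DMSO wells and 0% = empty wells without cells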
Procedure, shortened: as §1

[5] = Cellular viability qHTS for adrenocortical cancer (ACC) cell line SW-13 (AID 1963989); details: SW-13 ACC cells viability, CellTiter-Glo, 48 h; activity (max response): stronger effect = lower value; further: nearly all actives have a fitted effect of over 65% in size;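 on activity (max response): cells grown in serum-free medium with ITS supplement; on the % scale 0 is the no-effect control and ±100 the full control effect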
Procedure, shortened: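 48 h treatment, SW-13 in ITS/DMEM serum-free; doses up to 46 uM; readout CellTiter-Glo luminescence; curve fit four-parameter logistic.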

[6] = Cellular viability qHTS for adrenocortical cancer (ACC) cell line NCI-H295R (AID 1963990); details: CellTiter-Glo ATP luminescence, 48 h; series mostly up to 46.1 µM; further: nearly all actives have a fitted effect of over 60% in size
Procedure, shortened: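 Compound titrations (up to 46 uM final) are applied to NCI-H295R cultures for 48 h at 37C. Viable cell number is estimated by CellTiter-Glo signal, normalised to DMSO and doxorubicin controls.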

[7] = Quantitative highthroughput screen to assess conditional lethalithy of P12 Ichikawa cells grown in Human Plasma-Like Medium with dialyzed fetal bovine serum (HPLM+ds) (AID 1963879); details: ATP luminescence, 48 h; Potency: viability; series mostly up to 45.8 µM; further: nearly all actives have a fitted effect of over 35% in size
Procedure, shortened: as §1

[8] = Quantitative highthroughput screen to assess conditional lethalithy of P12 Ichikawa cells grown in RPMI1640 with untreated serum (RPMI+s) (AID 1963881); details: ATP luminescence, 48 h; Potency: viability; series mostly up to 45.8 µM; further: nearly all actives have a fitted effect of over 35% in size;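 on Viability: 100% = DMSO wells and 0% = empty wells without cells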
Procedure, shortened: as §1

[9] = Quantitative highthroughput screen to assess conditional lethalithy of P12 Ichikawa cells grown in RPMI1640 with dialyzed fetal bovine serum (RPMI+ds) (AID 1963880); details: ATP luminescence, 48 h; Potency: P12-Ichikawa viability; series mostly up to 45.8 µM; further: nearly all actives have a fitted effect of over 35% in size;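 on Viability: 100% = DMSO wells and 0% = empty wells on each plate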
Procedure, shortened: as §1

[10] = Quantitative highthroughput screen to assess conditional lethalithy of SEM cells grown in Human Plasma-Like Medium with dialyzed fetal bovine serum (HPLM+ds) (AID 1963882); details: SEM B-ALL cells in HPLM+ds, CellTiter-Glo viability, 48 h; series mostly up to 45.8 µM; further: nearly all actives have a fitted effect of over 35% in size
Procedure, shortened: as §1

[11] = Quantitative highthroughput screen to assess conditional lethalithy of SEM cells grown in RPMI1640 with dialyzed fetal bovine serum (RPMI+ds) (AID 1963884); details: SEM B-ALL cells, RPMI+dialyzed FBS, CellTiter-Glo viability, 48 h; series mostly up to 45.8 µM; further: nearly all actives have a fitted effect of over 35% in size;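 on Viability: 100% = DMSO control wells and 0% = empty wells without cells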
Procedure, shortened: as §1

[12] = Quantitative highthroughput screen to assess conditional lethalithy of NOMO1 cells grown in RPMI1640 with dialyzed fetal bovine serum (RPMI+ds) (AID 1963877); details: NOMO1 in RPMI+dialyzed FBS viability, ATP luminescence, 48 h; series mostly up to 45.8 µM; further: nearly all actives have a fitted effect of over 30% in size;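 on Viability: 100% = DMSO control wells and 0% = empty wells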
Procedure, shortened: as §1
Potency means the concentration at half of the fitted maximal effect.

Structure (SMILES): COc1cc2nccc(Oc3ccc(NC(=O)Nc4cc(C)on4)c(Cl)c3)c2cc1OC
- Potency [1]: 833 nM (active)
- Potency [2]: inactive
- Potency [3]: inactive
- Potency [4]: 3.32 µM (active)
- Potency [5]: 11.2 µM (active)
- Potency [6]: 14.1 µM (active)

Structure (SMILES): Cc1cn(-c2cc(NC(=O)c3ccc(C)c(Nc4nccc(-c5cccnc5)n4)c3)cc(C(F)(F)F)c2)cn1
- Potency [1]: inactive and 4.68 µM (active)
- Potency [2]: 0.935 µM (active)
- Potency [7]: 0.935 µM (active)
- Potency [8]: 1.32 µM (active)
- Potency [6]: inactive

Structure (SMILES): CCOc1cc(C(C)(C)C)ccc1C1=N[C@@](C)(c2ccc(Cl)cc2)[C@@](C)(c2ccc(Cl)cc2)N1C(=O)N1CCN(CC(=O)N2CCOCC2)CC1
- Potency [1]: 11500 nM (active)
- Potency [2]: inactive
- Potency [7]: inactive
- Potency [9]: inactive
- Potency [10]: inactive
- Potency [4]: 6.6 µM (active)
- Potency [11]: 5.88 µM (active)
- Potency [6]: 14.1 µM (active)

Structure (SMILES): Cc1cccc(-c2[nH]c(C(C)(C)C)nc2-c2ccc3nccnc3c2)n1
- Potency [1]: 18.6 µM (active) and 1.3 µM (active)
- Potency [2]: inactive
- Potency [9]: inactive
- Potency [10]: 23.5 µM (active)
- Potency [4]: 20.9 µM (active)
- Potency [11]: 18.7 µM (active)
- Potency [6]: inactive

Structure (SMILES): CCC[C@H](N[C@@H](C)C(=O)N1[C@@H]2CCCC[C@H]2C[C@H]1C(=O)O)C(=O)OCC
- Potency [1]: inactive
- Potency [2]: 13.2 µM (active)
- Potency [10]: inactive
- Potency [4]: inactive
- Potency [11]: inactive
- activity (max response) [5]: 2.75% (inactive)
- Potency [6]: inactive

Structure (SMILES): COc1cc([C@@H]2c3cc4c(cc3[C@H](O)[C@H]3COC(=O)[C@@H]23)OCO4)cc(OC)c1OC
- Potency [1]: 372 nM (active)
- Potency [2]: 0.418 µM (active)
- Potency [7]: 0.332 µM (active)
- Potency [9]: 0.469 µM (active)
- Potency [8]: 0.372 µM (active)
- Potency [10]: 0.296 µM (active)
- Potency [4]: 0.296 µM (active)
- Potency [11]: 0.264 µM (active)
- Potency [5]: 0.631 µM (active)
- Potency [6]: 0.501 µM (active)

Structure (SMILES): CC(=O)OC1C(C)OC(Oc2c(-c3ccc(O)cc3)oc3cc(O)cc(O)c3c2=O)C(O)C1OC(C)=O (configuration not stated)
- Potency [1]: 20900 nM (active)
- Potency [12]: inactive
- Potency [3]: inactive
- Potency [7]: inactive
- Potency [9]: inactive
- Potency [8]: inactive
- Potency [10]: inactive
- Potency [11]: inactive
- Potency [6]: inactive

Structure (SMILES): CCCS(=O)c1ccc2nc(NC(=O)OC)[nH]c2c1 (configuration not stated)
- Potency [1]: 23.7 µM (active) and 23.5 µM (active)
- Potency [2]: 20.9 µM (active)
- Potency [3]: 20.9 µM (active)
- Potency [5]: 25.1 µM (active)

Structure (SMILES): COc1cc2nccc(Oc3ccc(NC(=O)C4(C(=O)Nc5ccc(F)cc5)CC4)cc3)c2cc1OC
- Potency [1]: 9.3 nM (active)
- Potency [2]: inactive
- Potency [8]: 20.9 µM (active)
- Potency [5]: 12.6 µM (active)
- Potency [6]: 10 µM (active)

Structure (SMILES): CN(C)c1ccccc1CN1CCCN(Cc2ccccc2N(C)C)C1c1ccncc1
- Potency [1]: 7420 nM (active)
- Potency [2]: inactive
- Potency [7]: inactive
- Potency [9]: inactive
- Potency [8]: inactive
- Potency [10]: inactive
- Potency [11]: inactive
- Potency [5]: 28.2 µM (active)
- Potency [6]: 28.2 µM (active)

Structure (SMILES): CN(C)CC(C)(C)CNc1nn2c(-c3ccccc3)nnc2cc1C1CCC1
- Potency [1]: 10.3 nM (active)
- Potency [2]: 20.9 µM (active)
- Potency [3]: 10.5 µM (active)
- Potency [9]: 18.7 µM (active)
- activity (max response) [5]: -3.73% (inactive)

Structure (SMILES): OCCN(CCO)c1nc(N2CCCCC2)c2nc(N(CCO)CCO)nc(N3CCCCC3)c2n1
- Potency [1]: 18.8 µM (active) and 14.8 µM (active)
- Potency [2]: inactive
- Potency [10]: inactive
- Potency [5]: 5.17 µM (active)
- activity (max response) [5]: -9.57% (inactive)
- Potency [6]: 1.46 µM (active) and inactive

Structure (SMILES): O=C(c1cc(Cc2n[nH]c(=O)c3ccccc23)ccc1F)N1CCN(C(=O)C2CC2)CC1
- Potency [1]: 16600 nM (active)
- Potency [2]: inactive
- Potency [9]: 20.9 µM (active)
- Potency [4]: 6.62 µM (active)
- Potency [6]: inactive

Structure (SMILES): CN(C)C(=O)[C@H](O)[C@H](Cc1ccccc1)NC(=O)c1cc2cc(Cl)ccc2[nH]1
- Potency [1]: 20900 nM (active)
- Potency [2]: inactive
- Potency [10]: 2.09 µM (active)
- Potency [4]: 2.64 µM (active)
- Potency [11]: 2.35 µM (active)

Structure (SMILES): COc1cccc2nc(-c3cccs3)nc(NN3C(=O)C=C(C)C3=O)c12
- Potency [1]: 148 nM (active)
- Potency [12]: 1.32 µM (active)
- Potency [3]: 0.469 µM (active)
- Potency [7]: 2.09 µM (active)
- Potency [9]: 2.96 µM (active)
- Potency [8]: 2.64 µM (active)
- Potency [10]: 0.418 µM (active)
- Potency [4]: 0.935 µM (active)
- Potency [11]: 1.32 µM (active)
- Potency [5]: 11.2 µM (active)
- Potency [6]: 2.82 µM (active)

Structure (SMILES): CN(C)C(=O)c1ccc(S(=O)(=O)c2ccc(NC(=O)[C@@](C)(O)C(F)(F)F)c(Cl)c2)cc1
- Potency [1]: 9.2 µM (active) and 3.72 µM (active)
- Potency [2]: 11.8 µM (active)
- Potency [3]: 10.5 µM (active)
- Potency [8]: 14.8 µM (active)
- Potency [6]: inactive

Structure (SMILES): C=CCc1cc(OC)c(O)c(C(=O)NCCO)c1
- Potency [1]: inactive
- Potency [12]: inactive
- Potency [3]: inactive
- Potency [7]: inactive
- Potency [9]: inactive
- Potency [8]: inactive
- Potency [4]: inactive
- Potency [11]: inactive
- activity (max response) [5]: -2.94% (inactive)
- Potency [6]: inactive
